High-throughput results deposited in PubChem by Johns Hopkins Ion Channel Center.
KCNQ2 block: rat KCNQ2 potassium channel inhibitors, primary screen, cell-based, CHO-K1, FluxOR thallium flux, B-score. Potassium voltage-gated channel subfamily KQT member 2 (Rattus norvegicus), O88943. 20 min; hits give low values. B-score at 10 µM. hit rate 1.1% among 310,000. AID 2156, 2009;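 active = fluorescence ratio B-score at most minus 3 library SDs, with starting brightness B-score within 2 library SDs, cut at about -5.5 in these data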
KCNQ2 enhance: potentiators of rat KCNQ2 potassium channel | hit rate 0.54% among 310,000 | CHO-K1 KCNQ2, FluxOR thallium flux fluorescence; hits give high values | B-score at 10 µM;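 active = fluorescence ratio B-score at least 3 SD of library B-scores, with initial fluorescence B-score within 3 of them, cut at about 5.3 in these data; same plate scores as AID 2156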;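 note: B-score of peak minus minimum over baseline fluorescence ratio after K+ and Tl+ stimulus; positive B-score means potentiation of KCNQ2 with more thallium influx and brighter signal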
Kir21 conf inh: mouse Kir2.1 channel blockers, retest, confirmation, cell-based, FluxOR thallium flux, duplicate; shares compounds with KCNQ2 enhance; Kir2.1-expressing cells, FluxOR thallium flux fluorescence; hits give low values; Tl flux remaining, % of negative control (hits give low values), % at 10 µM; hit rate 41% among 2,300;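 active = Primary-screen hit whose thallium flux fell at least 3 control SD below untreated wells in both duplicates, with normal baseline fluorescence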;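 note: 0% = blank wells without stimulus and 100% = stimulated no-compound controls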
HEK293 Tl flux: parental HEK293 activity in Kir2.1 inhibitor counter-screen | hit rate 19% among 2,300 | parental HEK293 cells, FluxOR thallium flux fluorescence; 0% = unstimulated blank wells | shares compounds with KCNQ2 enhance | FluxOR signal as % of negative control (100 = no effect), % at 10 µM;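 active = dye signal at least 3 control SD above or below untreated wells in both duplicates, raw fluorescence within 3, either direction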;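 note: percent is based on the flux ratio of peak minus minimum fluorescence over baseline F0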
CHO-K1 Tl ctr: nonspecific thallium flux increase in parental CHO-K1, confirmation, counter-screen for KCNQ2 potentiator project, cell-based, FluxOR thallium flux, duplicate; hit rate 43% among 1,200; AID 2282, 2010; shares compounds with KCNQ2 enhance; activity increase over 3SD of controls, % at 10 µM; parental CHO-K1 cells, FluxOR thallium flux fluorescence; zero = vehicle mean+3SD, 100% = vehicle-minus-blank window;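 active = signal rise of at least 3 SD above the untreated control mean, in both duplicate wells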;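 note: counter screen of KCNQ2 potentiator hits so any rise reflects channel-independent effects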
KCNQ1 sel pot: human KCNQ1 channel potentiation off-target, confirmation, selectivity assay for KCNQ2 potentiator project, cell-based, CHO, FluxOR thallium flux; shares compounds with KCNQ2 enhance; CHO KCNQ1 stable, FluxOR thallium flux fluorescence; beyond 3SD, as % of vehicle-control signal; activation over 3SD threshold, % at 10 µM; hit rate 28% among 1,200;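 active = fluorescence ratio rise of at least 3 SD of vehicle wells above their mean, in both replicate wells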;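 note: 0% = vehicle mean plus 3 SD and 100% = vehicle minus unstimulated blank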
KCNQ2 pot conf: rat KCNQ2 channel potentiators, confirmation, cell-based, CHO, FluxOR thallium flux, duplicate; shares compounds with KCNQ2 enhance; potentiation, less the hit threshold, % at 10 µM; CHO-KCNQ2 cells, FluxOR thallium flux fluorescence; hit rate 68% among 1,200;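 active = fluorescence ratio rising 3 SD or more over the vehicle control mean in both replicates, plus primary screen hit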;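 note: peak minus minimum thallium fluorescence divided by baseline after K/Tl stimulus; 0% = vehicle mean plus 3 SD and 100% = vehicle minus unstimulated blank difference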
Kir2-1 sel: mouse Kir2.1 channel activation off-target, confirmation, selectivity assay for KCNQ2 potentiator project, cell-based, HEK293, FluxOR thallium flux; shares compounds with KCNQ2 enhance; HEK293 Kir2.1, FluxOR thallium flux fluorescence; activity over 3SD threshold, % at 10 µM; hit rate 2% among 1,200;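 active = fluorescence ratio rise of at least 3 SD above the vehicle-control mean, seen in both replicates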;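 note: 0% = vehicle mean plus 3 SD and 100% = vehicle minus no-stimulus blank window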
KCNQ2 W236L MoA: potentiators of retigabine-insensitive KCNQ2 W236L, mechanism study for KCNQ2 potentiator project, cell-based, rat KCNQ2 W236L, CHO, automated patch clamp; hit rate 10% among 940; current increase over 3SD of negative controls (%), hits give high values, % at 25 µM; automated patch clamp current; shares compounds with KCNQ2 enhance; AID 2558, 2010;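 active = current increase at least 3 SD of the untreated controls above them in both duplicate recordings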
Target sequence (O88943 whole entry W236L, looked up): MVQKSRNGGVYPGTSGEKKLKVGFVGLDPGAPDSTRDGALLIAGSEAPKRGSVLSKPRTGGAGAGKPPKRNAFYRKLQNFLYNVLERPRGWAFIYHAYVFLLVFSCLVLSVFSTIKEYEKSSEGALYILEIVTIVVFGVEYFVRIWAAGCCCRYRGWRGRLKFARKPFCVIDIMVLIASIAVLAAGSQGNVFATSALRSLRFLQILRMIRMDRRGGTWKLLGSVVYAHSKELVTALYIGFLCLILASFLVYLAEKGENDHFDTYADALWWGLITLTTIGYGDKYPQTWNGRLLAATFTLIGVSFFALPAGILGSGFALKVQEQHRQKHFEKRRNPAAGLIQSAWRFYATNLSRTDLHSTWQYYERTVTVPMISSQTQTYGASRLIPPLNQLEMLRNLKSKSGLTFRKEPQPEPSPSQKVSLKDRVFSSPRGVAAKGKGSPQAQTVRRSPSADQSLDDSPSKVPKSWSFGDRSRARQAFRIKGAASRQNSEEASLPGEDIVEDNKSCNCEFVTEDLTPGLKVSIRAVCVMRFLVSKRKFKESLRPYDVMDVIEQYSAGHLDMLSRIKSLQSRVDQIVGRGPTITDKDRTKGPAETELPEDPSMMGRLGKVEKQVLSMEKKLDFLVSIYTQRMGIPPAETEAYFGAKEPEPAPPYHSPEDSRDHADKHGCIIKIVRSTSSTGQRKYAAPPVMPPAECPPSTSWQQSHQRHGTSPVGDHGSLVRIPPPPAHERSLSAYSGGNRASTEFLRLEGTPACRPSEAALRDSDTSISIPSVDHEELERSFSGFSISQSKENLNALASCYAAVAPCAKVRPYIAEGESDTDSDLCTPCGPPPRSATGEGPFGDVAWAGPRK
* marks the source's active call; other numbers are inactive results; i = inactive; . = no result given. Only some compounds are listed: those with a hit (about 1.6% of all), similar ones and a draw of the others.

SMILES	KCNQ2 block	KCNQ2 enhance	Kir21 conf inh	HEK293 Tl flux	others
COc1cc(C)c(CNCCc2c[nH]c3ccccc23)cc1C	i	.	40%*	i
CN(C)C(=O)Oc1ccc(OCc2n(C)c3ccccc3[n+]2C)cc1	i	.	.	.
CCN1C[C@@]2(COC)C3[C@@H](OC)[C@H]4[C@@H]1[C@@]3(C1C[C@H]3[C@H](O)C1[C@]4(O)C[C@H]3OC)[C@@H](OC)C[C@H]2O (stereo partly drawn)	i	1.1	.	.
CC1(C)C[C@H]2C=C(C=O)[C@]3(C=O)C[C@]3(C)[C@H]2C1	-6*	-6	42%*	71%*
Cc1cccc(-n2c(-c3ccccc3)nc3ccccc3c2=O)n1	i	.	.	.
CN1CCC2(CC1)CC(NC=O)c1ccccc1O2 (stereo not drawn)	i	1.9	.	.
O=C1C(=O)c2ccccc2-c2ccccc21	i	6.2*	i	i	CHO-K1 Tl ctr=-5;KCNQ1 sel pot=-15;KCNQ2 pot conf=-2;Kir2-1 sel=-29;KCNQ2 W236L MoA=3.4%*
COc1cccc(C(=O)C2CCCN(Cc3ccc(F)cc3)C2)c1 (stereo not drawn)	i	1.5	.	.
CCCCCSc1cc(OC)c(CCNC)cc1OC	i	1.4	43%*	i
COc1ccc(CN2CCCC(C(=O)c3ccc(Cl)cc3)C2)c(O)c1 (stereo not drawn)	i	.	68%*	i
O=C(NC(C(Cl)Cl)N1CCOCC1)c1ccccc1 (stereo not drawn)	i	.	.	.
COC(=O)C1C(O)C(C)C(O)C(C)/C=C\C=C(/C)C(=O)Nc2c(C)c(OC(C)=O)c3c(c2O)C(=O)C(C)=C2OCOC(=C23)/C(C)=C/C(C)(O)C(O)C(C)C1O (stereo not drawn)	i	0.05	.	.
FCCN(CCF)c1cccc(Cl)c1	i	.	.	.
Cc1ccc(OP(=O)(NC(C)c2ccccc2)Oc2ccc(C)cc2)cc1 (stereo not drawn)	i	.	.	.
CCCCCn1c(=O)c(C(=O)NCCc2ccccc2)c(O)c2ccccc21	i	.	.	.
COc1ccc(C)cc1NC(=O)N1CCC2(CC1)OCCO2	i	.	.	.
N#CC1=C(N)Oc2c(c(=O)sc3ccccc23)C1c1cccnc1 (stereo not drawn)	i	2.3	.	.
Cc1cc(C=C2C(=O)N(C)C(=S)N(C)C2=O)c(C)n1-c1cccnc1	i	1.6	.	.
CSc1ccc(C(=O)C2CCCN(CCCn3cccn3)C2)cc1 (stereo not drawn)	i	.	.	.
CC1=CC2/C=C(\C)CCC(O)C(O)/C=C/C(=O)C23C(=O)NC(CC(C)C)C3C1C (stereo not drawn)	i	.	64%*	i
CCOc1cc2c(cc1OCC)-n1cccc1C(c1cccc([N+](=O)[O-])c1)NC2 (stereo not drawn)	i	0.12	.	.
O=C(c1ccc(-c2ccccc2)cc1)C1CCCN(Cc2ccn[nH]2)C1 (stereo not drawn)	i	1.5	.	.
CN(CCc1ccccc1)Cc1ccccc1[N+](=O)[O-]	i	.	.	.
Cc1ccc(S(=O)(=O)N2CC3CC(C2)c2cccc(=O)n2C3)cc1 (stereo not drawn)	i	.	.	.
O=C(CCl)Nc1nccs1	i	.	.	.
SMILES	KCNQ2 block	KCNQ2 enhance	Kir21 conf inh	HEK293 Tl flux	others
COc1cccc(CNCCc2c[nH]c3ccccc23)c1	i	2.5	.	.
Cc1nc2ccccc2c(=O)n1/N=C/c1cc(Br)cc(Br)c1O	i	8.1*	i	i	CHO-K1 Tl ctr=11*;KCNQ1 sel pot=-15;KCNQ2 pot conf=-26;Kir2-1 sel=-33
Cc1cc(NC(=O)CCl)nn1C	i	0.67	.	.
CC(C(=O)c1c[nH]c2ccccc12)N1CCc2ccccc2C1 (stereo not drawn)	i	0.94	.	.
Cc1cc(-c2ccccc2)cc(-c2ccccc2)[n+]1CCc1ccccc1	-5.7*	-5.7	45%*	i
Cc1ccc(C(c2nnnn2Cc2ccccc2)N2CC=C(c3ccc(F)cc3)CC2)cc1 (stereo not drawn)	-5.7*	-5.7	.	.
CCC(=NCc1cc(OC)cc(OC)c1)c1c(O)n(C)c(=O)n(C)c1=O	i	1.1	.	.
CCCCn1c(O)c(C(C)=NCCc2ccccc2)c(=O)[nH]c1=O	i	0.51	.	.
COc1ccc2c(c1)/C(=C/c1cnc[nH]1)C(=O)N2	i	6.8*	i	i	CHO-K1 Tl ctr=-6;KCNQ1 sel pot=-17;KCNQ2 pot conf=10*;Kir2-1 sel=-46;KCNQ2 W236L MoA=i
CCc1nc2ccc(Br)cc2c(=O)n1-c1ccccc1C(F)(F)F	i	.	.	.
CCC(C)C12CN3CCN(CC(C)(C3)C1=O)C2 (stereo not drawn)	i	.	.	.
Cc1ccc(C(=O)N[C@@H](C)CN2C3=NC[C@H](Cc4ccccc4)N3C[C@H]2Cc2ccc(O)cc2)cc1Br	i	.	.	.
CCn1c(O)c(/C(C)=N/N2CCCCC2c2cccnc2)c(=O)[nH]c1=S (stereo not drawn)	i	0.02	.	.
